BoNT F protease: inhibitors of Botulinum neurotoxin F light chain protease; Multiplex microsphere protease cleavage assay, flow cytometry; inhibition, % at 10 µM; 0.22% of 360,000 active; AID 588497; in the data active = inhibition above about 35%, passing the limit was not always enough; inconclusive = no clear call, values can overlap the other calls; note: plate controls were buffer without enzyme for full effect and enzyme alone for no effect
Anthrax LF prot: inhibitors of Bacillus anthracis lethal factor protease; P15917; multiplex microsphere protease cleavage assay, LF; inhibition, % at 10 µM; 0.12% of 360,000 active; note: plate controls were buffer without enzyme for full effect and enzyme alone for no effect
MazEF act: increases E. coli MazEF RNase cleavage of RNA | AID 504720 | 0.32% of 350,000 active | activation, % at 20 µM | FAM/BHQ RNA-DNA oligo cleavage fluorescence, 5 h; in the data active = activation above about 50%
BoNT-A LC inh2: BoNT A light chain protease inhibition | multiplex microsphere protease substrate cleavage, flow cytometry | inhibition, % at 10 µM | 0.17% of 360,000 active | AID 588499; note: plate controls were buffer without enzyme for full effect and enzyme alone for no effect
Autofluor counter: flagged as autofluorescent in microsphere protease counterscreen; 3.1% of 360,000 active; AID 624483; compound autofluorescence counterscreen, microsphere flow cytometry; hits give high values; fluorescence intensity (test concentration not listed); in the data active = fluorescence intensity above about 16000; inconclusive = no clear call, values can overlap the other calls
Numbers without * were called inactive; ? = inconclusive; nt = no result shown; + = active, no number. Most compounds without a hit are left out; they make up all but 3.7% or so of the library. Cut-off read from the data, not from the text of the source, unless noted: active = inhibition above about 30%; inconclusive = no clear call, values can overlap the other calls; inactive = below that.

SMILES	BoNT F protease	Anthrax LF prot	MazEF act	BoNT-A LC inh2	Autofluor counter
CCN(CC)c1ccc(C=Nc2ccccc2C)c(O)c1	19	34*	4	51*	6889
COC(=O)COc1ccc(S(=O)(=O)Nc2ccc(C(N)=O)cc2)cc1	3	8	0	1	4230
Cc1cccc(CSc2nnc(NC(=O)c3ccco3)s2)c1	-7	-3	6	-4	24019*
Cc1ccc(S(=O)(=O)N2CCC(C(=O)NCCN3CCCCCC3)CC2)cc1	-16	-2	-2	?	18618*
Cn1c(SCC(=O)N2CCN(c3ccccc3)CC2)nnc1-c1cc2ccccc2o1	-2	-10	-5	-3	16756*
CCOCCn1c(CN2CCN(C(c3ccccc3)c3ccccc3)CC2)nc2c1c(=O)n(C)c(=O)n2C	-9	2	-2	-1	3929
COc1ccc(CNCc2ccncc2)c(OC)c1	-8	-17	3	-4	4132
C(=N\Nc1nc(N2CCOCC2)nc(N2CCOCC2)n1)/c1cccnc1	0	2	-2	0	22356*
O=C(NCCO)/C(=C/c1ccc(Br)cc1)NC(=O)c1cccs1	0	-1	2	-2	23982*
COc1ccc(-n2nc(C(=O)NCC(=O)N3CCN(c4ccccn4)CC3)c3ccccc3c2=O)cc1OC	-3	-2	1	-1	3346
CCCOc1ccccc1OCC(=O)Nc1cc(Cl)ccc1-n1cncn1	14	3	-8	3	4058
COc1ccc(C(CNC(=O)c2ccc(OCc3c(C)noc3C)cc2)N2CCCC2)cc1 (stereo not given)	7	-2	0	-5	17256*
CCc1nnc(NC(=O)CSc2nnc3scc(-c4ccc(C)cc4)n23)s1	-1	0	-13	-2	21013*
O=C(COC(=O)c1ccc(Br)o1)Nc1nc2ccccc2s1	-3	-1	5	0	16288*
O=C(Nc1nonc1-c1ccc(Cl)cc1)c1ccccc1	1	-12	2	0	4327
O=C(Nc1cccc(C(F)(F)F)c1)c1cc2c(=O)c3ccccc3oc2nc1C(F)(F)F	-5	1	9	?	23568*
CCc1ccccc1N(CC(=O)NCc1ccc(OC)cc1)C(=O)CCC(=O)Nc1ccccn1	-3	4	3	-2	5288
Cc1ccc(C)c(S(=O)(=O)NCc2ccc3c(c2)OCO3)c1	4	7	1	0	3120
CC(NC(=O)Cn1cnc([N+](=O)[O-])n1)c1ccccc1 (stereo not given)	-56	-3	1	-3	4334
COC(=O)c1ccccc1NC(=O)C1CC(=O)N(c2ccccc2)C1 (stereo not given)	-2	-3	9	0	22918*
O=[N+]([O-])c1ccccc1/C=C/CN1CCSCC1	?	10	4	3	3131
CC(OC(=O)C1CC=CCC1C(N)=O)C(Cl)=C(Cl)Cl (stereo not given)	2	0	2	2	22015*
CC1CC(C)CN(S(=O)(=O)CCNC(=O)c2ccc3c(c2)OCO3)C1 (stereo not given)	nt	nt	7	nt	nt
COc1cc(C2C(C#N)=C(N)Oc3c2ccc2ccccc32)ccc1OCC(=O)Nc1ccccc1C (stereo not given)	0	-1	2	?	22354*
C=CCn1c(SCc2c(C)noc2C)nc2sc3c(c2c1=O)CCCC3	-10	-4	4	-1	10261
SMILES	BoNT F protease	Anthrax LF prot	MazEF act	BoNT-A LC inh2	Autofluor counter
Cc1c2c(nc3c(C(=O)NC4CCCC4)cnn13)CCCC2	-4	-5	4	-2	16888*
N#Cc1sc2nc(C3CC3)cc(-c3ccc(Cl)cc3)c2c1N	-4	0	0	6	1998
CC(=O)Nc1ccc(S(=O)(=O)Nc2nc3ccccc3nc2N2CCCCCC2)cc1	1	-2	-5	?	23055*
CCC(C)NCCCCOc1ccc(C)cc1[N+](=O)[O-] (stereo not given)	-1	0	-2	0	20177*
COc1ccc(OC)c(N2C(=O)NC(=O)C3(Cc4cc(C)ccc4N(C)C3)C2=O)c1 (stereo not given)	2	-2	-4	0	16331*
Cc1ccccc1NC(=O)Cc1nnc(SCC(=O)c2ccc(Br)cc2)n1C	7	-3	-4	?	18692*
O=C(Nc1ccc(F)c(Cl)c1)c1csc(COCCO)n1	0	-6	nt	0	3792
COc1cccc(NC(=O)COc2coc(CN3CCc4ccccc4C3)cc2=O)c1	-9	-4	-1	-8	?
O=c1[nH]n(-c2ccc(Cl)cc2)c(=O)c(Cl)c1Cl	-3	0	2	?	21602*
Cn1c(=O)c2c(nc(CN3CCN(Cc4ccccc4)CC3)n2CCN2CCOCC2)n(C)c1=O	1	-2	-1	0	5869
CCN(CC)CCNC(=O)c1cn(CC)c2cc(N3CCN(C)CC3)c(F)cc2c1=O	8	-14	1	-4	3456
C[C@H]1CN([C@@H](C)CO)C(=O)c2cccc(NC(=O)Nc3ccc(C(F)(F)F)cc3)c2O[C@@H]1CN(C)S(=O)(=O)c1ccc(Cl)cc1	3	-1	8	0	3705
CCn1c(-c2cc(-c3cccc(OC)c3)nc3ccccc23)n[nH]c1=S	2	-4	-4	2	19974*
CNC(=O)C1CCC(=O)N1Cc1ccccc1Cl (stereo not given)	-1	-2	4	0	23165*
O=C(N/N=C\c1c(O)ccc2ccccc12)c1cncc(Br)c1	26	8	-175	42*	3289
Cc1ccc(S(=O)(=O)N2CCOCC2)cc1NC(=O)COC(=O)CSc1ccc(Br)cc1C	2	2	1	2	22185*
Cc1ccccc1NC1=NC(=S)N(CC(N)=O)C12CCOC(C)(C)C2 (stereo not given)	45*	13	10	-2	3102
Cn1c(SCc2cccc(Br)c2)nnc1-c1ccccn1	?	13	3	-1	3654
CCN(CC)C(=O)c1nc[nH]c1C(=O)N(CC)CC	4	6	0	0	4064
Cc1cc(C)nc(N2CCCC(C(=O)Nc3cc(F)ccc3C)C2)n1 (stereo not given)	2	-3	5	2	22529*
CN1CCN(c2ccc(CNC(=O)c3ccc(-c4ccc(F)c(F)c4)c4ccoc34)cc2)CC1	3	-9	nt	0	2790
CCOC(=O)N1CCN(c2cc3nccnc3cc2F)CC1	-6	0	-5	?	22764*
CCOC(=O)C1=CCC(c2cccs2)N(S(=O)(=O)c2ccc(C)cc2)C1 (stereo not given)	-18	-13	nt	-1	5914
Cc1sc2ncn(CC(=O)NCC(=O)N(C)C3CCCCC3)c(=O)c2c1C	2	-3	5	2	22154*
Cc1nc(SCC(=O)NC(C)c2ccccc2)c2oc3ccccc3c2n1 (stereo not given)	1	-2	-32	0	19999*
O[C@@H]1CN(Cc2ccccc2Cl)CC[C@H]1N1CCOCC1	-16	5	4	-7	3755
CN1CCN(C(=O)CCCOc2cc(=O)n(C)c3ccccc23)CC1	4	4	-12	1	3843
COc1ccc(NC(=O)c2cc3n(n2)C(C(F)(F)F)CC(c2ccc(OC)cc2)N3)cc1 (stereo not given)	3	-2	8	0	7737

Assay outcomes as filed in PubChem BioAssay.
